Here are results for 56 compounds from ChEMBL document CHEMBL3988442, “University of Dundee, Small-Polar-MMV Screening Library” (2021).

Hit rate of the full screen: of about 69,000 compounds, about 420 (0.61%) showed an effect of 50% or more. What follows is part of a selection rich in strong results, with near analogues and random picks from the rest.

The assay has as its target T1, Histidine--tRNA ligase (Leishmania infantum) (UniProt A4I591).
T1 sequence (whole entry): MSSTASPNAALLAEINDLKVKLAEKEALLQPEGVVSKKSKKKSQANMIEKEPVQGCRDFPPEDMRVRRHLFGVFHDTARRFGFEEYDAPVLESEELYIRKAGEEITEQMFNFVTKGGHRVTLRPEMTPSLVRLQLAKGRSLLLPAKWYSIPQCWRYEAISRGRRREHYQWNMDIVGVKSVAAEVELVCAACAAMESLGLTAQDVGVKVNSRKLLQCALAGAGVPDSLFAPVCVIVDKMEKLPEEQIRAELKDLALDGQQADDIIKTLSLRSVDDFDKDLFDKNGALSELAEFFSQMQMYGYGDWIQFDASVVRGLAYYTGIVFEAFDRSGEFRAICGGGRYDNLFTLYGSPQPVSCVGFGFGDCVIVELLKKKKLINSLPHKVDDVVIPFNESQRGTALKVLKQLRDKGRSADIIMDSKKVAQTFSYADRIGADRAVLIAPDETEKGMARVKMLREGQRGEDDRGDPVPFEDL
Description: Leishmania infantum Histidine tRNA synthetase (LdHisRS). Details: scale not given: in the data most compounds retested in dose-response had high values. The note with it: 30 µM. In kind it is functional.
Turning to `CC(C)=CCN1CCN(Cc2nccn2C)[C@H]2CS(=O)(=O)C[C@H]21`, the Percent Effect was 11.2%.

For the compound `CN(CCCOc1ccccc1Cl)C(=O)CN1CCCCCC1=O`, the Percent Effect is 21.2%.

Turning to `CS(=O)(=O)N1C[C@@H]2CC[C@H](C1)N(Cc1ccsc1)C2`, the Percent Effect amounted to 31.2%. In the case of `CC(C)c1cc(N2CCC(C(C)N3CCCC3)CC2)n2nccc2n1` (stereo unspecified) it was 69.4%; in that of `CN1C(=O)CO[C@H](c2ccc(NC(=O)Nc3ccccc3)cc2)[C@H]1CO`, 14.9%.

For `Cc1cccc(OCCNC(=O)CN2CCc3cncnc3C2)c1`, the Percent Effect is 20.2%. For `Cc1ccc(CN2Cc3ccccc3O[C@]3(CC[C@H](CO)CC3)C2)s1`, the Percent Effect is 16.5%. In the case of `CN1C[C@H](c2ccccc2)[C@H]2CN(C(=O)Cc3ccc(O)cc3)CC[C@H]21` it was 5.59%. As for `CN1CCN(C(=O)[C@H]2C[C@@H]3CCN(c4ncc(F)cn4)C[C@@H]3O2)CC1`, the figure is 7.55%; as for `Cn1cccc1C(=O)N1CCO[C@@H]2CN(Cc3ccco3)C[C@@H]2C1`, 11.8%. As for `CC(C)NC(=O)C1Cc2nc(-c3ccsc3)sc2N1CC1CC1` (stereo unspecified), the figure is 51.4%; as for `O=C(O)CN1CCC(F)(F)C2(CCN(c3ccccc3)C2)C1` (stereo unspecified), 53.9%.

Take `O=C(NC[C@]12COC[C@H]1CN(Cc1nccs1)C2)c1ccsc1`: the Percent Effect came to 0%.

As to `CN1C[C@@H](F)[C@@H](OCc2nc3ccc(C#N)cc3[nH]2)C1`, the Percent Effect was determined as 25%.

In the case of `c1cnc(N2C[C@H]3CCN(c4cccnc4)C[C@H]3C2)nc1`, the Percent Effect worked out at 23.1%.

For `c1cnn(CCCO[C@@H]2CC[C@H]3[C@H]2OCCN3CC2CCOCC2)c1`, the Percent Effect stood at 13.9%. As for `Cc1ncc(C(=O)N2CC[C@@]3(O)CCN(C(=O)N(C)C)C[C@H]3C2)cn1`, the figure is 10.6%. In the case of `Cc1cccc(COC[C@H]2CC[C@H]3[C@H](CCN3C(=O)CC3CC3)O2)n1` it was 13.9%; in that of `CN(C)c1nc(CNC(=O)Nc2cccc([S+](C)[O-])c2)cs1` (stereo unspecified), 27.1%. In the case of `CCn1nc2c(cc1=O)CN(CC1CCCCO1)CC2` (stereo unspecified) it was 0%. With `O=C(c1ccco1)N1CCO[C@@H]2CN(c3ccccn3)CC[C@@H]2C1`, the Percent Effect worked out at 17.5%. In the case of `O=C1[C@H]2CN(S(=O)(=O)c3cccs3)C[C@H]2CN1CC1CC1` it was 21.4%.

Take `COc1ccc(N2Cc3nc(N)ncc3C2=O)cc1`: the Percent Effect is 0%.

`O=C(Cc1cnc(-c2c(Cl)cccc2Cl)s1)N1CCOCC1`: the Percent Effect turned out to be 64.8%. As for `O=C1NCCN1C1CCN(Cc2coc(-c3ccc(F)cc3)n2)CC1`, the figure is 9.82%. In the case of `O=C1[C@H]2CN(Cc3ccccc3)C[C@H]2CN1CCN1CCCC1`, the Percent Effect worked out at 17.3%.

In the case of `Cn1cc(CCC(=O)N2C[C@@H]3CC[C@H](C2)N(Cc2ccccn2)C3)cn1`, the Percent Effect was determined as 24.1%.

With `O=C1CC(c2ccc(C(=O)O)cc2)c2ncn(-c3ccc(F)cc3)c2N1` (stereo unspecified), the Percent Effect stood at 81.7%. As for `O=C(O)C1c2nc[nH]c2CCN1Cc1ccc(-c2ccccc2)s1` (stereo unspecified), the figure is 28.8%. Take `CCc1cc(N2CCSCC2)n2nc(C)c(C)c2n1`: the Percent Effect came to -0.971%. As for `CCOc1nnc(CNC2CCCN(c3ccc(C)nn3)C2)s1` (stereo unspecified), the figure is 54.8%; as for `CCCN(C(=O)c1ccc(-n2ccnn2)cc1)c1cccnc1`, 11.1%. In the case of `c1csc(N2CCN(c3ncnc4sccc34)CC2)n1` it was 27.1%. Take `CSCCCN1C(=O)CC[C@H]2CN(Cc3ncc[nH]3)CC[C@H]21`: the Percent Effect turned out to be 1.33%.

On to `CCc1ccc2c(C3CN(CC4CCC4)C3)ncn2c1`, for which the Percent Effect was 69.8%. Turning to `CC(C)c1cc(NC(=O)CN2CCc3nn(C)c(=O)cc3C2)on1`, the Percent Effect was found to be 78.8%. In the case of `Cc1ccnc(N2C[C@@H]3CC[C@H](C2)N(CC2CCC2)C3=O)n1` it was 34.4%; in that of `O=C1[C@@H]2CN(c3ncccc3Cl)C[C@]2(C(=O)O)CN1CC1CC1`, 3.28%. `Cc1ccc(F)cc1CC(=O)N1CC[C@@]2(O)CCNC[C@H]2C1`: the Percent Effect worked out at 4.92%. Regarding `COCC(=O)N1C[C@H]2CNC[C@@]2(C(=O)NCc2snnc2C)C1`, the Percent Effect was found to be 18.6%. As for `Cc1cc(CNc2ccc3nc(C)sc3c2)no1`, the Percent Effect came to 58.6%. In the case of `O=C(c1cscn1)N1C[C@H](OCc2cccnc2)[C@H]2COC[C@H]21` it was 9.72%; in that of `Cn1cccc1C(=O)N1CC[C@@H]2[C@@H]1CC(=O)N2CC1CCOCC1`, 19.3%; in that of `CCC(C)NC(=O)c1coc(COc2cccc(F)c2)n1` (stereo unspecified), 19.7%. As for `CCn1nc2c(cc1=O)CN(CCCN1CCCC1=O)CC2`, the figure is 30.7%; as for `Cn1cc(NC(=O)NCc2ccoc2)ccc1=O`, 120%.

As to `COc1ncccc1C(=O)N1CC[C@H]2C[C@@H](c3noc(C)n3)O[C@@H]2C1`, the Percent Effect was 46.1%.

Turning to `Cc1nc(C)n(CC2CCCN2Cc2nc(N)c3ccccc3n2)n1` (stereo unspecified), the Percent Effect was 36.5%.

Take `CN1CCN(Cc2c(-c3ccco3)[nH]c3ncccc23)CC1`: the Percent Effect worked out at 18.8%. In the case of `CS(=O)(=O)CCOCCNc1cncc(Br)c1` it was 53.2%; in that of `CC(C)[C@H](NS(C)(=O)=O)C(=O)NCc1cc(-c2ccco2)nn1C`, 8.57%; in that of `O=c1c2cnc(N3CCCC3)nc2ccn1-c1cccc(F)c1`, 13.3%. As for `CN1CCCc2cc(-c3cncn3CCNC3CCS(=O)(=O)C3)ccc21` (stereo unspecified), the figure is 26.8%; as for `Cc1ccc(S(=O)(=O)NC(CO)CC(C)C)cc1N(C)C` (stereo unspecified), 43.4%; as for `CCN1C[C@H]2CCN(C(=O)Cc3cccc(OC)c3)CC[C@H]2S1(=O)=O`, 19.2%. As for `NC(=O)c1ccc(N2CCCCC2)c(NC(=O)c2cc(Br)ccc2Cl)c1`, the figure is 80.7%.
